Source: PubChem BioAssay (NCATS)
Values joined by “and” are separate entries in the source; they are usually repeats but may differ in a detail not shown here. Identical values can stand only once. Inconclusive results are not listed. Active and inactive are the calls of the source. Unless noted, calls follow the shape of the dose curve; as a rule, active = well fitted curve in the direction sought with a large enough effect; inconclusive = small, poorly fitted or top-dose-only effect, or another doubt; inactive = no such curve, though single readings can be large; an effect the other way counts as inactive or inconclusive.

What was measured:
[1] = qHTS assay for small molecule antagonists of the retinoid-related orphan receptor gamma (ROR-gamma) signaling pathway - cell viability counter screen (AID 720652; active = well fitted curve in the direction sought with a large enough effect in the repeat runs; an effect the other way counts as inactive or inconclusive;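 also: CHO reporter cells with doxycycline-induced ROR-gamma expression; series mostly up to about 92 µM; compound exposure lasted 16 hr before ATP read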)
In short: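 Counter screen in CHO cells carrying TET-inducible ROR-gamma and an ROR response element-luciferase reporter; cells plated 5 hr, compound pinned, doxycycline added, then 16 hr at 37 C. Viability read as intracellular ATP by CellTiter-Glo luminescence.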

[2] = qHTS assay for small molecule agonists of the antioxidant response element (ARE) signaling pathway measured by Nrf2-dependant transcriptional activity - cell viability counter screen (AID 720653; active = well fitted curve in the direction sought with a large enough effect in the repeat runs; an effect the other way counts as inactive or inconclusive); conditions: ARE-bla HepG2 viability, CellTiter-Glo ATP luminescence, 16 h; hits give low values
In short: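 ARE-bla HepG2 cells treated with compounds for 16 h at 37C; this counter screen measures viability as intracellular ATP by CellTiter-Glo luminescence after 30 min at room temperature.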

[3] = qHTS Assay for Identifying Gametocytocidal Compounds (AID 743244);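 also: actives lower the fluorescent signal which means gametocytes are killed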; conditions: P. falciparum 3D7 stage III-V gametocytes, alamarBlue, 72 h; max response: hits give low values
In short: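 In this qHTS viability screen, late-stage 3D7 gametocytes are incubated with compound for 72 h, then with alamarBlue for 24 h; reduced resorufin fluorescence marks killing.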

[4] = qHTS assay for cell viability of the p53RE-bla HCT-116 cell line (AID 743292); also: nearly all actives have a fitted effect of over 55% in size
In short: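 In this qHTS counter-screen, metabolically competent p53RE-bla HCT-116 cells were counted via their ATP content. Compounds were applied for 16 h at 37 C and luciferase-coupled luminescence was measured.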

[5] = qHTS assay to identify small molecule inhibitors of chordoma cells - UCH-1 (AID 1259355); also: nearly all actives have a fitted effect of over 55% in size
In short: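 Cells (800/well) were seeded and left overnight at 37 C, 5% CO2, then treated with drugs at 15 concentrations plus a combination mix of auranofin, camptothecin, doxorubicin, rubitecan and topotecan. Viability after 48hr was read by CellTiter-Glo luminescence.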

[6] = qHTS assay to identify small molecule inhibitors of chordoma cells - UCH-2 (AID 1259356); also: series mostly up to about 46 µM
[7] = qHTS assay for cell viability of HEK293 cells (AID 743288); conditions: ATP luminescence (CellTiter-Glo), 18 h; max response: hits give low values; also: nearly all actives have a fitted effect of over 50% in size
In short: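 The Tox21 protocol used parental HEK293 cells treated for 18 h at 37 C with compounds delivered by pintool; ATP-coupled luminescence after 30 min at room temperature gave viability.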
% is scaled to controls: 0 for no effect and ±100 for the full control effect.

NC(N)=O
inactive: outcome [1] | max response [2] -1.96% | max response [3] 2.55% | outcome [4] | Potency [5] | Potency [6]

CCCCCCCCCCCCCCCCCC(=O)OC[C@@H](O)[C@H]1OC[C@H](O)[C@H]1O
inactive: max response [2] -0.0548% | max response [3] -8.87% | outcome [4] | Potency [5] | Potency [6]

CC/C=C\C/C=C\C/C=C\CCCCCCCC(=O)O
inactive: outcome [1] | max response [2] -3.01% | max response [3] 13.1% | max response [7] -4.87% | outcome [4] | Potency [5] | Potency [6]

Nc1ncnc2c1ncn2[C@H]1CC[C@@H](CO)O1
inactive: outcome [1] | max response [2] -18.5% and 2.96% | max response [3] -3.96% | outcome [4] | Potency [5] | Potency [6]

CCCCC
inactive: outcome [1] | max response [2] -14.6% | max response [3] 2.54% | outcome [4] | Potency [5] | Potency [6]

ClC(Cl)Cl
inactive: outcome [1] | max response [2] -10.5% | max response [3] 9.6% | max response [7] -2% | outcome [4] | Potency [5] | Potency [6]

N[C@@H](Cc1cc(I)c(Oc2ccc(O)c(I)c2)c(I)c1)C(=O)O
inactive: max response [2] -4.18% | max response [3] 3.17% | max response [7] -8.83% | outcome [4] | Potency [5] | Potency [6]

CO/N=C(/C(=O)N[C@@H]1C(=O)N2C(C(=O)O)=C(COC(N)=O)CS[C@H]12)c1ccco1
inactive: outcome [1] | max response [2] 4.41% | max response [3] -11% and 13.4% | outcome [4] | Potency [5] | Potency [6]

Cc1ccc(S(=O)(=O)O)cc1C
inactive: outcome [1] | max response [2] 12.7% | max response [3] 1.6% | max response [7] 0.0836% | outcome [4] | Potency [5] | Potency [6]

CC(=O)OCC(=O)[C@@]1(O)CC[C@H]2[C@@H]3CCC4=CC(=O)CC[C@]4(C)C3=CC[C@@]21C
inactive: max response [3] -8.18% | Potency [5] | Potency [6]

Cn1c(=O)c2c(ncn2CCOC(=O)C(C)(C)Oc2ccc(Cl)cc2)n(C)c1=O
inactive: max response [3] 17.7% | Potency [5] | Potency [6]

C[S+](C)CCC(N)C(=O)O (stereo not given)
inactive: max response [3] 3.96% | Potency [5] | Potency [6]

O=C(NCCNCC(O)COc1ccc(O)cc1)N1CCOCC1 (stereo not given)
inactive: max response [3] -13.8% | Potency [5] | Potency [6]

CCN(CC)CCOc1ccccc1OC
inactive: max response [3] -0.561% | Potency [5] | Potency [6]

O=C1c2c(O)cccc2[C@H]([C@@H]2O[C@H](CO)[C@@H](O)[C@H](O)[C@H]2O)c2cc(CO)cc(O)c21
inactive: max response [3] -5.95% and -4.23% | Potency [5] | Potency [6]

CC/C(=C(/CC)c1ccc(OP(=O)(O)O)cc1)c1ccc(OP(=O)(O)O)cc1
inactive: max response [3] -1.73% | Potency [5] | Potency [6]

CCCCC[C@H](O)/C=C/[C@H]1[C@H](O)CC(=O)[C@@H]1C/C=C\CCCC(=O)O
inactive: max response [3] 5.55% | Potency [5] | Potency [6]

O=C(O)CC/C=C\CC[C@@H]1[C@@H](N2CCCCC2)[C@@H](O)C[C@@H]1OCc1ccc(-c2ccccc2)cc1
inactive: max response [3] -9.09% | Potency [5] | Potency [6]

Cc1cccc(C)c1Nc1ncccc1C(=O)O
inactive: max response [3] 11.3% | Potency [5] | Potency [6]

C[C@@H]1NC(=O)[C@@H](N)CNC(=O)[C@H](C2CCNC(N)=N2)NC(=O)/C(=C/NC(N)=O)NC(=O)[C@H](CNC(=O)C[C@@H](N)CCCN)NC1=O (stereo not given in full)
inactive: max response [3] 0.778% and -5.05% | Potency [5] | Potency [6]

O=C(OCc1ccccc1)c1ccc(O)cc1
inactive: max response [2] -5.99% | max response [3] 1.16% | outcome [4] | Potency [5] | Potency [6]

CC(O)CN(C)C (stereo not given)
inactive: max response [3] -6.61% | Potency [5] | Potency [6]

CC(C)C[C@H](NC(=O)[C@@H](Cc1c[nH]c2ccccc12)NC(=O)[C@H](Cc1ccc(O)cc1)NC(=O)[C@H](CO)NC(=O)[C@H](Cc1c[nH]c2ccccc12)NC(=O)[C@H](Cc1cnc[nH]1)NC(=O)[C@@H]1CCC(=O)N1)C(=O)N[C@@H](CCCN=C(N)N)C(=O)N1CCC[C@@H]1C(=O)NCC(N)=O
inactive: max response [3] -1.22% | Potency [5] | Potency [6]
